Results from PubChem BioAssay (NCI).
This is part of a sample that, as a whole, favours compounds with a hit. Of some 83,000 tested, about 20% had one in any assay.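 Activity criterion: percent growth below 10, measured after cells in 96-well plates were exposed to a single compound concentration for 48 hours.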 Values without a mark were called inactive. Active and inactive are the calls of the source.

Legend:
Experiment in all cases: NCI-60 one-dose screen, 48 h (100 = growth as untreated, 0 = no growth, -100 = all killed)
Conditions in all cases: 10 µM unless noted
T-47D breast = test system: T-47D breast
MDA-MB-435 melanoma = test system: MDA-MB-435 melanoma
SW-620 colon = test system: SW-620 colon
MCF7 breast = test system: MCF7 breast
HCT-116 colon = test system: HCT-116 colon
HCC-2998 colon = test system: HCC-2998 colon
KM12 colon = test system: KM12 colon
BT-549 breast = test system: BT-549 breast

SMILES	growth (T-47D breast)	growth (MDA-MB-435 melanoma)	growth (SW-620 colon)	growth (MCF7 breast)	growth (HCT-116 colon)	growth (HCC-2998 colon)	growth (KM12 colon)	growth (BT-549 breast)
COc1cc(-c2nn(C(C)(C)C)cc2-c2ccnc(NCCCNS(=O)(=O)c3ccc(Cl)cc3)n2)ccc1Cl	64.2%	72.2%	91.1%	52.2%	39%	108%	68.8%	–
Nc1nc(Nc2ccccc2SSc2ccccc2Nc2nc(N)nc(-c3cccc(Br)c3)n2)nc(-c2cccc(Br)c2)n1	62.6%	93.9%	98.5%	69.2%	47.8%	120%	23.6%	–
O=C(Nc1ccc2c(ccn2Cc2ccccn2)c1)c1cnccn1	101%	100%	93.7%	98.1%	100%	115%	100%	–
CC[C@@H](CO)Nc1ccc2ncc(C#Cc3cncc(C(=O)Nc4ccc(CN5CCN(C)CC5)c(C(F)(F)F)c4)c3)n2n1	-75.8% (active)	-88% (active)	-44.8% (active)	-69.6% (active)	-92.5% (active)	-43.2% (active)	-34.1% (active)	–
Oc1[nH]c2ccccc2c1Nn1c(N=N/C=c2/ccc3c(c2)C=NN=3)n[nH]c1=S	99%	103%	99%	77.1%	104%	118%	93.3%	–
NC(N)=Nc1ccc(Oc2cccc(Nc3ccc(Cl)c(C(F)(F)F)c3)c2)cn1	15.1%	-86.2% (active)	-69.8% (active)	-60.3% (active)	-69.4% (active)	-86.1% (active)	-81.8% (active)	–
Nc1ncc(-c2ccc3ncnc(N4CCc5cc(F)c(Cl)cc54)c3c2)cn1	13.5%	27.1%	40.7%	11.9%	20.5%	31.6%	50.6%	–
O=C(Nc1ccc(N=Cc2c(O)[nH]c3ccccc23)cc1)Nc1nccs1	41.2%	-52.7% (active)	21.4%	22.7%	27%	73.9%	59.2%	–
C=C(C)[C@@H]1CC[C@]2(COP(=O)(OCC)OCC)CC[C@]3(C)[C@H](CC[C@@H]4[C@@]5(C)CCCNC(C)(C)[C@@H]5CC[C@]43C)[C@@H]12	59.1%	36.5%	15.3%	–	-68.8% (active)	-27.4% (active)	55.7%	–
O=S(=O)(NCCNc1nccc(-n2cnc3ccccc32)n1)c1ccc(C(F)(F)F)cc1	22.3%	64.4%	83.5%	34.9%	40.1%	80.5%	58.7%	–
Nc1nc(Nc2ccccc2SSc2ccccc2Nc2nc(N)nc(-c3ccccc3)n2)nc(-c2ccccc2)n1	74.7%	90.6%	70.5%	68.3%	61.3%	110%	22.1%	–
Nn1c(N/N=C/c2nc3ccccc3s2)n[nH]c1=S	108%	110%	105%	93.7%	107%	123%	102%	–
CCCSc1nc(Nc2ccc(/C(C)=N\NC(N)=S)cc2)c(C#N)c(-c2ccccc2)n1	63.4%	87.5%	84.1%	47.9%	49%	89.5%	54.9%	–
O=C(c1ccc(O)c(C(=O)N2Cc3ccc(OCCC[P+](c4ccccc4)(c4ccccc4)c4ccccc4)cc3C2)c1)N1Cc2cccc(F)c2C1	38.7%	57.1%	76.2%	51.9%	96.9%	68.4%	57.8%	–
O=C(O)c1cn(C2CC2)c2cc(N3CCN(C(=O)CN4C(=O)CSC4=O)CC3)c(F)cc2c1=O	106%	98.6%	–	98.8%	98.8%	115%	101%	–
CC1(C)[C@@H](O)CC[C@]2(C)[C@H]3CC[C@@H]4[C@H]5[C@H](C(=O)/C=C\c6ccncc6)CC[C@]5(O)CC[C@@]4(C)[C@]3(C)CC[C@@H]12	68.7%	14.9%	–	24.6%	14.9%	77.9%	39.2%	–
CN(C)C(=O)c1cc(-c2ccc3ncnc(NCc4ccccc4)c3c2)cnc1N	62%	99.2%	102%	77.5%	101%	102%	101%	–
COc1cc(/C=C/C(=O)c2ccc(NC(=O)CSc3nnc(-c4ccc(-c5nc6ccc(Cl)cc6[nH]5)cc4)o3)cc2)cc(OC)c1OC	106%	24.1%	87.4%	91.8%	90.5%	96.3%	80.6%	–
COc1ccc(/C(N)=N/C(N)=N/c2nc3ccccc3s2)cc1	80.4%	20.3%	65.4%	–	79.6%	91.9%	-11.5% (active)	–
COc1cc(Cn2cc3c(c2)-c2onc(CN4CCOCC4)c2CC3)cc(OC)c1OC	–	101%	112%	89%	104%	105%	101%	96.7%

SMILES	growth (T-47D breast)	growth (MDA-MB-435 melanoma)	growth (SW-620 colon)	growth (MCF7 breast)	growth (HCT-116 colon)	growth (HCC-2998 colon)	growth (KM12 colon)	growth (BT-549 breast)
CCNC(=O)N1CCc2cc(OC)c(OCCc3ccc(OC)nc3)cc2C1c1ccc(C)cc1C (stereo not drawn)	–	10%	19.6%	14%	8.5% (active)	13%	9.57% (active)	–
COc1ccc(C(=O)CSc2nc3c(c(Nc4ccc(S(N)(=O)=O)cc4)n2)CCCC3)cc1	–	103%	86.4%	–	93%	97.6%	73.7%	127%
Cc1ccc(NC(=O)c2ccc(CN3CCN(C)CC3)cc2)cc1Oc1ccc(-c2[nH]nc3ncnc(N)c23)cc1	–	86.4%	80.2%	35.7%	81.9%	124%	56.3%	93%
CS(=O)(=O)Nc1cc(-c2ccc3ncc(C#N)c(NCc4cccc(F)c4)c3c2)cnc1Cl	–	5.21% (active)	6.55% (active)	0.85% (active)	4.35% (active)	-25.1% (active)	6.28% (active)	–
COc1ccccc1N1CCN(C2=CC(=O)C(C)=C(C)C2=O)CC1	–	106%	105%	–	106%	110%	105%	104%
N#Cc1cccc(/C(N)=N/C(N)=N/c2nc3ccccc3s2)c1	–	-39% (active)	22.9%	23.1%	24%	55.7%	24.6%	–
COc1ccc(-n2c(SCc3nnc(NC(=O)c4ccc(Br)cc4)s3)nc3cc(OC)c(OC)cc3c2=O)cc1	–	87.5%	–	85.6%	96.2%	88.2%	90.6%	137%
Cc1ccc2sc3c(c2c1)OC(N)=C(C#N)C3c1ccc(Cl)cc1 (stereo not drawn)	–	-10.7% (active)	63.4%	13.8%	88%	84.8%	45.5%	26.3%
CCn1c(SCC(=O)Nc2cccc(C(=O)/C=C/c3ccccc3Cl)c2)nc2ccccc2c1=O	–	98.6%	–	17.1%	-26.3% (active)	91%	85.3%	105%
NC(N)=Nc1ccc(Oc2cccc(Oc3ccc(Cl)c(C(F)(F)F)c3)c2)cn1	–	-86.8% (active)	-76.7% (active)	-70.6% (active)	-91.5% (active)	-80.6% (active)	-89.6% (active)	73.9%
COC(=O)c1[nH]nc2c1C1(C(=O)N(C)c3ccccc31)C(C#N)=C(N)O2 (stereo not drawn)	–	99.9%	–	89.6%	101%	104%	103%	133%
N=c1c2cc(-c3ccccc3)oc2ncn1/N=C/c1ccc(Br)cc1	–	61.6%	31%	65.6%	50.7%	100%	23.9%	101%
C=C=COc1cccc(/C(N)=N/C(N)=N/c2nc3ccccc3s2)c1	–	77.8%	94.9%	93.1%	25.1%	102%	71.1%	56%
N#Cc1c(Nc2ccccc2)nn2c(-c3ccc([N+](=O)[O-])cc3)ccnc12	–	97.4%	103%	93.2%	99.3%	106%	102%	99.5%
CN1CCN(Cc2ccc(NC(=O)c3cncc(C#Cc4cnc5ccc(NCCCO)nn45)c3)cc2C(F)(F)F)CC1	–	-39.8% (active)	-34.6% (active)	-34.5% (active)	-83.6% (active)	-9.99% (active)	-12.1% (active)	-81.5% (active)
CNC(=O)c1cc(-n2ccc3cc(NC(=O)Nc4ccc(N5CCOCC5)c(C(F)(F)F)c4)ccc32)ccn1	–	40.2%	62.5%	–	20.5%	87.4%	7.44% (active)	–
O=S(=O)(NCCNc1nccc(-n2cnc3ccccc32)n1)c1ccc(Cl)cc1	–	100%	100%	87.9%	94.6%	101%	97.1%	99.3%
CNCc1cccc2c1OCCCCCCC(C)(O)CC(C)(C)S(=O)(=O)c1ccc(cc1)-c1cnc(N)c(n1)C(=O)N2 (stereo not drawn)	–	-85.6% (active)	5.13% (active)	-58.1% (active)	-82.3% (active)	-6.01% (active)	-68.1% (active)	27.9%
CNC(=O)c1cc(-c2ccc(NC(=S)Nc3cc(C(F)(F)F)cc(C(F)(F)F)c3)cc2)nc2cccnc12	–	94.9%	–	59.6%	99%	122%	98.6%	–
O=C(CCn1c[n+](CC(=O)c2ccc(-c3ccccc3)cc2)c2ccccc21)Nc1cccc2cccnc12	–	32.2%	65.2%	19.8%	56%	38.9%	14.5%	53.7%

SMILES	growth (T-47D breast)	growth (MDA-MB-435 melanoma)	growth (SW-620 colon)	growth (MCF7 breast)	growth (HCT-116 colon)	growth (HCC-2998 colon)	growth (KM12 colon)	growth (BT-549 breast)
c1ccc(C(c2nc3ncncc3[nH]2)N2CSc3nc4ncncc4n3C2)cc1 (stereo not drawn)	–	29.2%	79%	14.2%	41.5%	55.6%	51.7%	73.1%
Nc1nc(Nc2ccccc2SSc2ccccc2Nc2nc(N)nc(-c3ccc4ccccc4c3)n2)nc(-c2ccc3ccccc3c2)n1	–	85.2%	104%	76%	57.9%	120%	51.5%	–
COc1ccc(/C=C/C(=O)c2cc(S(N)(=O)=O)c(OC)cc2OC)cc1	–	53.3%	46.6%	44.3%	65.1%	83.2%	40.9%	–
O=S(=O)(Oc1ccc(-c2nnc(Nc3ccccc3)s2)cc1)C(F)(F)C(F)(F)C(F)(F)C(F)(F)C(F)(F)C(F)(F)F	–	103%	103%	90.7%	109%	105%	102%	112%
C#C[C@]1(O)CC[C@H]2[C@@H]3CC=C4c5sc(-c6cccc(O)c6)nc5CC[C@]4(C)[C@H]3CC[C@@]21C	–	-51.4% (active)	-52.8% (active)	-28% (active)	-37.6% (active)	-24.8% (active)	-28.9% (active)	-22.8% (active)
CC(=O)N1N=C(c2cccc(-n3cccc3)c2)CC1c1cccc(F)c1 (stereo not drawn)	–	102%	96%	75.1%	92.5%	106%	103%	126%
C=C(C)[C@@H]1CC[C@]2(COC)CC[C@]3(C)[C@H](CC[C@@H]4[C@@]5(C)CCCNC(C)(C)[C@@H]5CC[C@]43C)[C@@H]12	–	10.4%	-57.6% (active)	7.62% (active)	-29.1% (active)	-29.1% (active)	38.1%	–
O=C(c1ccc(O)cc1)[C@@H]1CN[C@@]2(C(=O)Nc3ccccc32)[C@H]1c1ccc(F)cc1	–	107%	105%	99%	104%	113%	102%	79.7%
O=C(O)c1ccc(-n2cc(CNc3cc(F)c(F)c(F)c3)c(-c3ccc(F)cc3)n2)cc1	–	96.1%	103%	58.3%	88.5%	102%	92.9%	107%
O=C(CNc1nc(-c2cccc([N+](=O)[O-])c2)cs1)Nc1cccc(Cl)c1	–	105%	105%	91.3%	112%	115%	100%	91.7%
COc1ccc(/C=C(/C)c2ccc3ccc(OC)cc3[o+]2)c(O)c1	–	38%	30.1%	30.7%	50.7%	114%	71.6%	87.9%
C[C@@H](Nc1c(C#N)cnc2ccc(-c3cnc(Cl)c(NS(C)(=O)=O)c3)cc12)c1ccccc1	–	8.87% (active)	9.39% (active)	6.51% (active)	4.05% (active)	16.7%	15.1%	–
CNC(=O)c1c(NC(=O)c2ccccc2C(F)(F)F)sc2c1CCC(=O)C2	–	37.5%	21%	13.9%	8.16% (active)	62%	18.5%	27.2%
O=C(Nc1ccc(F)c(F)c1)c1cc(-c2ccc(F)cc2F)ccc1O	–	1.2% (active)	12.3%	0.642% (active)	6.45% (active)	15.5%	0.724% (active)	–
CN1CCC(n2cc(Nc3ncc4c(=O)n(-c5c(Cl)cccc5Cl)cc(Br)c4n3)cn2)CC1	–	5.4% (active)	–	18.7%	5.66% (active)	31%	14.8%	57.5%
O=C(Nc1nonc1-c1ccccc1)c1ccc(C(F)(F)F)cc1	–	82.7%	94.6%	72.3%	86.2%	101%	97.4%	85.5%
CC1(C)[C@@H](O)CC[C@]2(C)[C@H]3CC[C@@H]4[C@H]5[C@H](C(=O)/C=C\c6ccc([N+](=O)[O-])cc6)CC[C@]5(O)CC[C@@]4(C)[C@]3(C)CC[C@@H]12	–	36.1%	30.2%	38.7%	4.14% (active)	77.2%	53.3%	–
CCN1CCN(Cc2cn(-c3ccc(S(N)(=O)=O)cc3)nn2)CC1	–	107%	106%	97.4%	103%	106%	104%	130%
